Screening results as filed in PubChem.
PI4K2A inh: qHTS for small molecular inhibitors of PI4K2A. purified PI4K2A, ADP-Glo luminescence, 1 h; stronger effect = lower value. activity change, negative = inhibition, % at 76.9 µM. 420,000 compounds, 0.13% hits. AID 1346378, 2018; in the data active = activity change below about -50%; inconclusive = mostly about -30% to -49%;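 also: -100% = wells without enzyme as full effect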
Target sequence (Q9BTU6 whole entry, looked up): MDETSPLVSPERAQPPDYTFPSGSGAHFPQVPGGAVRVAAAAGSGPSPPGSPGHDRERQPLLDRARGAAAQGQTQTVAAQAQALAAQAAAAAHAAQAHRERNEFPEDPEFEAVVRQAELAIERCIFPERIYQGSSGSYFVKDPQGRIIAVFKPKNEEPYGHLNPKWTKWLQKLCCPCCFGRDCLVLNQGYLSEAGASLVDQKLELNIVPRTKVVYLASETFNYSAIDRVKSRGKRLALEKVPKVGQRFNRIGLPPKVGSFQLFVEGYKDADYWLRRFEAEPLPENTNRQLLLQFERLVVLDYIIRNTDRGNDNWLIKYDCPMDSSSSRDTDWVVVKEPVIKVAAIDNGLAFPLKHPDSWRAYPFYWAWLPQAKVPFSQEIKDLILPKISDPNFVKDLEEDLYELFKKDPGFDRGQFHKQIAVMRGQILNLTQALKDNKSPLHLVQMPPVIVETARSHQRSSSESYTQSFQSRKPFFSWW
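PI4K2A activity was measured by ADP-Glo luminescence: enzyme (4 ug/mL stock) and phosphatidylinositol (1.2 mM stock) in Tris pH 7.5/MgCl2/EGTA/Triton X-100 buffer were reacted with ATP (300 microM stock) for one hour at ambient temperature.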
Pin1 inhibitor: qHTS Assay to Find Inhibitors of Pin1. Peptidyl-prolyl cis-trans isomerase NIMA-interacting 1 (Homo sapiens), Q13526. 390,000 compounds, 0.009% hits. AID 504891, 2011. Pin1 FP peptide displacement, HiFluor488, 10 min. Potency, µM (series often up to 115 µM), without a hit: at the highest dose activity, negative = inhibition, most hits filed as inhibitors; active = well fitted inhibition curve with a large enough effect in the polarisation, with a control signal flat, not every such curve was filed as active; inconclusive = small, poorly fitted or top-dose-only effect, or effect the other way, or a change in a side signal; inactive = no such curve, though single readings can be large or run the other way; the % refers to the polarisation; also: potency is read from the fitted curve at half-maximal effect
Target sequence (Q13526 whole entry, looked up): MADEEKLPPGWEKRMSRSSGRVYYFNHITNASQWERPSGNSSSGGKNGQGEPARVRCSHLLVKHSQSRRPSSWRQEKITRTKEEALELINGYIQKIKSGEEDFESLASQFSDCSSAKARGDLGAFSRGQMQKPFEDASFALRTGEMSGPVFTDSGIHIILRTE
PI5P4K alpha inh: qHTS for Inhibitors of phosphatidylinositol 5-phosphate 4-kinase (PI5P4K). Phosphatidylinositol 5-phosphate 4-kinase type-2 alpha (Homo sapiens), P48426. 330,000 compounds, 1.2% hits. AID 652105, 2013. PI5P4Kalpha enzyme, ADP-Glo luminescence, 60 min; stronger effect = lower value. max response, %; active = max response of -50% or lower; inconclusive = between -30% and -50%; inactive = -30% or higher; also: value at the top dose of about 77 µM
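PI5P4Kalpha ADP-Glo assay; 5 microM ATP final; 60 min RT reaction; HEPES pH 7.4/EGTA/CHAPS, 5% DMSO; controls lacking substrate or enzyme; luminescent end-point.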
Tb PGK inh: qHTS Assay to Find Inhibitors of Phosphoglycerate Kinase; Potency, µM (highest dose often 57.5 µM), for the others: at the top dose activity change, negative = inhibition, most hits filed as inhibitors; AID 602233, 2012; PGK/GAPDH coupled, Kinase-Glo luminescence, 60 min; Phosphoglycerate kinase, glycosomal (Trypanosoma brucei brucei), P07378; 380,000 compounds, 0.043% hits; also: potency is read from the fitted curve at half-maximal effect; nearly all actives have a fitted effect of over 60% in size
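Luminescent ATP detection (Kinase-Glo Plus) follows a 60-minute room-temperature incubation, with wells lacking PGK as controls. Buffer: 100 mM TEA (pH 7.6), 5 mM MgCl2, 0.01% Tween-20. Coupling enzyme GAPDH (100 nM final) supplies unstable 1,3-BPG in-well.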
Tb PFK block: qHTS Assay to Find Inhibitors of T. brucei phosphofructokinase. T. brucei PFK, ADP-Glo luminescence. Potency, µM (top dose mostly 57.5 µM), inactives show top-dose activity, negative = inhibition, usual class: inhibitors. 330,000 compounds, 0.17% hits. AID 485367, 2010;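 also: potency is read from the fitted curve at half-maximal effect; 0% = uninhibited 1x PFK enzyme wells and -100% = no-enzyme wells; nearly all actives have a fitted effect of over 60% in size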
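Activity is normalized to no-enzyme wells (full inhibition) and 1.25 nM enzyme wells (no inhibition). Reaction: 0.5 mM F6P, 0.1 mM ATP, 45 min RT, ADP-Glo luminescence; concentration-response curves fitted and classed by quality.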
* hit, by the source's call; i = inactive; ? = inconclusive; / = no result shown. The entries come from a sample that favours hits as a whole. Unless noted, calls follow the shape of the dose curve; as a rule, active = well fitted curve in the direction sought with a large enough effect; inconclusive = small, poorly fitted or top-dose-only effect, or another doubt; inactive = no such curve, though single readings can be large; an effect the other way counts as inactive or inconclusive. Unless noted, % is scaled to controls: 0 for no effect and ±100 for the full control effect.

SMILES	PI4K2A inh	Pin1 inhibitor	PI5P4K alpha inh	Tb PGK inh	Tb PFK block
COc1cccc(C2c3c(ncn(-c4ccc5c(c4)OCO5)c3=N)Oc3ccc4ccccc4c32)c1 (stereo not given)	/	16.9%	/	/	/
Cc1cc(NC(=O)c2cc(-c3ccccc3)on2)no1	3.8	14.0%	/	-11.2%	-2.1%
CCCCNC(=O)C[C@H]1C(=O)N(CCCOC)C2=CCCCC[C@]21C(=O)OC	-4.4	/	/	/	/
Cc1csc(CNc2ncnc3cc(-c4ccc5c(c4)OCO5)ccc23)n1	/	12.8%	/	/	/
O=S(=O)(c1c(F)cccc1F)N1CCN(S(=O)(=O)c2c(F)cccc2F)CC1	/	5.3%	/	/	/
COc1ccc(C2NC(=S)N3C(c4ccc(OC)cc4)NC(=S)N23)cc1 (stereo not given)	-4.4	2.2%	-90.4*	i	3.6%
COc1cc(/C=C2/C(=O)N(c3cccc(Br)c3)N=C2C)cc(OC)c1O	-54.0*	32.6%	6.8	-9.1%	-12.4%
O=C1C=CC(=O)N1c1cccc2cccnc12	-21.1	-27.0%	-62.3*	-4.3%	/
COc1ccc(-c2ccc(SC)nn2)cc1	-72.3*	-0.5%	?	?	?
O=C(OCC(=O)c1ccc(Cl)s1)c1cnccn1	0.8	23.5%	-52.4*	i	1.1%
CC(C)n1c(CNC(=O)c2ccccc2F)nnc1SCC(=O)NC1CCCCC1	-3.0	0.8%	-71.4*	i	/
COc1cc(C2C(C#N)=C(N)OC3=C2C(=O)CC(C)(C)C3)cc2c1OCO2 (stereo not given)	-4.4	?	-58.6*	0.9%	/
O=C(Nc1ccc2ncccc2c1)c1cc(-c2ccc(Cl)cc2)nc2ccccc12	5.5	/	/	/	/
O=C(/C=C/c1cccs1)NC(=S)Nc1ccc(C(=O)O)cc1	0.4	24.1%	-72.4*	-0.7%	3.7%
CCCC[C@@H]1CCCO[C@@](C(=O)NCc2ccc(C)o2)(C(F)(F)F)C1	-3.2	-4.8%	-54.0*	-4.8%	/
Cc1[nH]nc2c1C1(C(=O)Nc3ccc([N+](=O)[O-])cc31)C(C#N)=C(N)O2 (stereo not given)	-6.1	-4.3%	-56.3*	-3.3%	-2.6%
COC(=O)C1=C(C)N(CCCC(=O)O)C(=O)NC1c1ccc(-c2ccccc2)cc1 (stereo not given)	-3.2	-7.8%	-74.7*	-11.9%	-3.6%
S=C1NC(c2ccccc2)N2C(=S)NC(c3ccccc3)N12 (stereo not given)	-6.9	-11.7%	-81.3*	7.6%	?
S=c1[nH]c2ncccc2o1	5.9	-3.4%	/	i	1.2%
CCOc1cc(/C=C2/C(=O)N(c3ccccc3)N=C2C)ccc1OC(=O)c1cccs1	-52.3*	6.6%	/	i	0.3%
CCCCNC(=O)c1cc(-c2ccccc2)sc1N	-1.9	/	?	/	/
N#CC1=C(N)Oc2n[nH]c(-c3cccs3)c2C1c1cccnc1 (stereo not given)	-2.8	3.9%	-50.1*	-5.3%	-0.9%
N[C@H]1CC[C@@H]2SC[C@@H](C(=O)O)N2C1=O	-8.6	/	/	/	/
COc1cc(O)oc1C=Nc1ccc(C(=O)O)cc1	-50.3*	9.9%	-15.8	?	19.3%
COc1ccccc1-c1n[nH]c(=S)n1Cc1ccccc1	0.1	-4.5%	-9.7	-3.2%	-1.1%
SMILES	PI4K2A inh	Pin1 inhibitor	PI5P4K alpha inh	Tb PGK inh	Tb PFK block
Cc1ccnc(NS(=O)(=O)c2ccc(NC(=O)c3ccc(N4C(=O)CCC4=O)cc3)cc2)n1	-8.4	-0.1%	-63.9*	-9.3%	-0.4%
O=[N+]([O-])c1ccccc1/C=N\Nc1nccs1	2.7	-12.7%	10.6	-10.6%	1.6%
CCOC(=O)c1sc(-c2ccccc2)nc1C	4.9	-1.2%	3.9	-4.9%	-1.2%
Nc1nc(N)c2[nH]c(=S)[nH]c2n1	-25.2	-8.0%	-51.7*	-5.0%	/
COc1cccc2c1C(=O)C=C(C)C2=O	-10.8	-1.7%	-4.7	2.7%	-7.1%
Cc1cccc(Nc2nnc(SCC(=O)c3ccc(O)cc3O)s2)c1	1.1	0.9%	-15.4	i	-0.6%
COc1cc(-c2c(C#N)c(N)nc3[nH]c(=S)[nH]c(=O)c23)ccc1O	-1.5	0.8%	-67.3*	-7.8%	-14.6%
Cc1ccn2c(=O)c(C(=O)O)cnc2c1	1.9	5.2%	0.9	-5.9%	1.3%
Cc1csc(N=Nc2ccc(N(C)C)cc2)[n+]1[O-]	-79.0*	/	-55.5*	15.8µM*	/
O=c1[nH]c(/C=C\c2cccs2)nc(O)c1[N+](=O)[O-]	-0.7	/	-65.7*	-6.5%	3.7%
O=C(N/N=C/c1ccc2ncccc2c1)c1ccco1	-2.2	-9.0%	-76.7*	-13.7%	-5.3%
Cc1cc2c(s1)c1cnn(Cc3cc(F)c(F)c(F)c3)c(=O)c1n2C	/	-7.1%	/	/	/
Cc1ccc(CNC(=O)CCS(=O)(=O)c2ccc(Br)cc2)cc1	-3.5	/	-0.6	?	?
Cn1c(=O)c2[nH]c(Br)nc2n(C)c1=O	-0.5	/	/	/	/
CCOc1ccc2nc(N3C(=O)/C(=C/c4ccccc4)NC3=S)sc2c1	-1.7	?	-54.1*	-1.9%	0.9%
COc1ccc(C2Nc3ccccc3C(=O)N2Cc2ccccc2)cc1Oc1ccc(NC(C)=O)cc1 (stereo not given)	/	13.3%	/	/	/
NC(=S)NNc1c(F)c(F)c(F)c(F)c1F	-4.8	-7.2%	-54.1*	-16.6%	-3.1%
CC1=Nc2ccccc2/C1=C/c1sc(=S)n(-c2cccc(C(=O)O)c2)c1O	-1.5	?	-55.4*	?	-9.9%
CN1CCN(C2=C(Cl)C(=O)c3ccccc3C2=O)CC1	-55.0*	67.5µM*	-4.0	?	/
COc1ccc(/C=N\NC(=O)C2C(=O)NCC2c2ccccc2)cc1O (stereo not given)	-4.7	-5.1%	-57.4*	i	6.1%
Cc1cc(C)cc(-n2cccc2/C=C2/C(=N)N3C(=NC2=O)SN=C3S(C)(=O)=O)c1	-1.1	1.3%	?	-3.0%	-6.4%
